Records with an inconclusive call do not appear. Active and inactive are the calls of the source. Unless noted, the call rests on the fitted dose curve; in most records, active means well fitted curve in either direction with a large enough effect (not every such curve was filed as active); inconclusive means small, poorly fitted or top-dose-only effect, or another doubt; inactive means flat fitted curve, though single readings scatter.
Assays:
[1] = target: Lysosomal acid glucosylceramidase (Homo sapiens) (UniProt P04062); test: Glucocerebrosidase-p2 (AID 348; in the data active means potency below about 10 µM; further: potency means the concentration at half of the fitted maximal effect); settings: purified GBA, blue fluorogenic substrate, 40 min
How it was run: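 Normal human glucocerebrosidase (0.2 nM) with blue fluorogenic substrate (80 uM final) in citrate/phosphate pH 5.9 with 10mM sodium taurocholate, 0.01% tween-20; 40 min RT, NaOH/glycine stop; fluorescence Ex 365/Em 440; AC50 from a titration from 0.6 nM upwards.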

[2] = AP1 Signaling Pathway (AID 357); settings: ME-180 AP-1-bla reporter, EGF-induced, beta-lactamase ratio, 5 h; at 7.69 µM (top of the series) unless noted; further: on the % scale 0 is the no-effect control and ±100 the full control effect
How it was run: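 AP-1-bla ME-180 cells with beta-lactamase reporter under AP-1 response element, stimulated with EC50 EGF; compounds titrated, 5 hours at 37 degrees Celsius. CCF4 read at 460/530 nm ratio; positive and negative modulators judged by AC50.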

[3] = NFAT Signaling Pathway (AID 444); settings: Jurkat NFAT-bla M1, carbachol, beta-lactamase ratio, 5 h; at 7.69 µM (top of the series) unless noted;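 further: carbachol stimulus at about its EC50 of 1 µM final; on the % scale 0 is the no-effect control and ±100 the full control effect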
How it was run: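 Jurkat cells carrying an NFAT-driven β-lactamase reporter and co-transfected muscarinic M1 receptor were treated with compound plus carbachol (1 uM final, an EC50 level) for 5 h at 37 °C. CCF4 loading followed for 1 h at RT; 460/530 nm ratio gave %activity.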

[4] = Stat Signaling Pathway (AID 446); settings: ME-180 SIE beta-lactamase reporter, IL-6 stimulated, 5 h; at 7.69 µM (top of the series) unless noted;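 further: ME-180 cervical cancer cells given 40 pM IL-6 alongside compound; SIE-controlled beta-lactamase reporter measured as 460/530 nm FRET emission ratio; on the % scale 0 is the no-effect control and ±100 the full control effect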
How it was run: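 FRET read-out (405 nm excitation, 460/530 nm emission) of a beta-lactamase reporter under a STAT-inducible element in ME-180 cervical carcinoma cells. Cells with compound receive 40 pM IL-6 for 5 h. Values are normalised to AC90 stimulation and AC90 JAK-inhibitor controls.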

[5] = target: Glucocorticoid receptor (Homo sapiens) (UniProt P04150); test: GR-GFP Redistribution (AID 450;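 active means compounds whose dose series gives a full or clear partial fitted curve of increased nuclear translocation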; further: potency means the concentration at half of the fitted maximal effect); settings: U2OS GR-GFP nuclear translocation, laser cytometry, 2 h
[6] = target: Glucocorticoid receptor (Homo sapiens) (UniProt P04150); test: GR-EFC Redistribution (AID 451; calls by dose curve; further: potency means the concentration at half of the fitted maximal effect); settings: CHO-K1 GR-EFC translocation, beta-gal luminescence, 2 h
How it was run: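 CHO-K1 cells stably expressing nuclear-localized β-gal enzyme acceptor and GR fused C-terminally to the enzyme donor fragment; ligand-driven nuclear translocation restores β-gal by complementation. Compounds titrated up to 46 uM final, 2 h at 37 °C; luminescence read.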

[7] = target: Mitogen-activated protein kinase 10 (Mus musculus) (UniProt Q61831); test: JNK3 AlphaScreen Assay (AID 530); settings: JNK3 lysate, c-Jun phosphorylation; series mostly up to 57.1 µM;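 further: kinase came from lysate of stimulated human HepG2 cells; signal reports phosphorylation of biotinylated GST-cJun 1-79 at Ser73 with 10 µM ATP; on the % scale 0 is the no-effect control and ±100 the full control effect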
How it was run: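 Biotinylated GST-cJun(1-79) served as substrate for JNK3 in HepG2 lysates stimulated with IL-1beta and TNF-alpha. ATP was 10 uM final, pH 7.6. Ser73 phosphorylation was quantified by AlphaScreen (680 nm excitation).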

[8] = target: 3',5'-cyclic-AMP phosphodiesterase 4B (Homo sapiens) (UniProt Q07343); test: qHTS Assay for Inhibitors of PDE-IV (AID 607; active means well fitted activation curve with a large enough effect in the main read-out, with a control signal flat, not every such curve was filed as active; further: % of control where 0% means no effect); settings: HEK293 ACTOne CNG channel cells, membrane potential fluorescence; series mostly up to 22.9 µM
How it was run: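 Cell-based read-out of cAMP via a modified cyclic nucleotide-gated channel and membrane potential dye (535/590 nm) in HEK293 cells expressing PDE4 endogenously. Compounds tested up to 22.9 uM final; 100 uM RO 20-1724 reference.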

[9] = Confirmation and Secondary Assay for Modulators of Hemoglobin Beta Chain Splicing at IVS2 654 locus (AID 910; active means well fitted curve in the direction sought with a large enough effect; an effect the other way counts as inactive or inconclusive;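 further: per-well total GFP intensity by laser scanning cytometry after 2-day treatment; % of control where 0% means no effect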); settings: HeLa EGFP-654 splicing reporter, GFP fluorescence, 48 h; series mostly up to 38.3 µM
How it was run: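 HeLa cells stably carrying EGFP interrupted by mutant beta-globin IVS2-654 intron (CMV-driven) were treated with compound for 2 days at 37C; corrected splicing was scored as total peak GFP intensity per well (488 nm excitation, 500-520 nm emission).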

[10] = Confirmation and Secondary Assay for Modulators of Hemoglobin Beta Chain Splicing at IVS2 705 locus (AID 930; active means well fitted curve in the direction sought with a large enough effect; an effect the other way counts as inactive or inconclusive;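 further: HeLa cells stably expressing the EGFP-705 splicing reporter; GFP fluorescence per well restored by corrected splicing of the IVS2-705 intron in EGFP; % of control where 0% means no effect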); settings: HeLa EGFP-705 splicing reporter, GFP fluorescence, 48 h; series mostly up to 38.3 µM
How it was run: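 Assay measures total GFP intensity per well in HeLa EGFP-705 cells after 2 days with compound; mis-splicing normally truncates EGFP, so fluorescence indicates corrected splicing.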

[11] = qHTS Assay for Lipid Storage Modulators (AID 1519; calls by dose curve); settings: Drosophila S3 cells, BODIPY lipid droplet/cell ratio, laser cytometry, cells loaded with oleic acid; for activity change, negative = inhibition: at 57.5 µM (top of the series)
How it was run: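 Cells seeded at 5,000 per well were treated with compounds over a concentration series and loaded with oleic acid (400 uM, as added). Lipid droplet fluorescence (488 nm excitation, 500-530 nm channel) was read by laser-scanning cytometry and normalized to 20 uM Triacsin C.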

[12] = target: Ubiquitin carboxyl-terminal hydrolase 1 (Homo sapiens) (UniProt O94782); test: Inhibitors of USP1/UAF1: Pilot qHTS (AID 504865; active means well fitted curve in the direction sought with a large enough effect; an effect the other way counts as inactive or inconclusive;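 further: rhodamine fluorescence freed from ubiquitin-rhodamine substrate followed over time; top concentration of the series differs between compounds; on the % scale 0 is the no-effect control and ±100 the full control effect; nearly all actives have a fitted effect of over 35% in size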); settings: purified USP1/UAF1, Ub-rhodamine cleavage fluorescence; series mostly up to 54.9 µM
How it was run: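 In 50mM HEPES pH 7.8 containing 0.5mM EDTA, 1mM TCEP, 0.1 mg/ml BSA and 0.01% Tween-20, 1nM USP1/UAF1 is exposed to compound for 15 min, then Ub-Rho (150nM final) is added and fluorescence is read over time.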

[13] = Primary qHTS for small molecule stabilizers of the endoplasmic reticulum resident proteome: Secreted ER Calcium Modulated Protein (SERCaMP) assay (AID 1508630; active means well fitted curve in the direction sought with a large enough effect; an effect the other way counts as inactive or inconclusive; further: on the % scale 0 is the no-effect control and ±100 the full control effect); settings: SH-SY5Y GLuc-SERCaMP (Gaussia luciferase released on ER calcium loss) secretion, thapsigargin, luminescence; series mostly up to 38.4 µM
How it was run: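 The SH-SY5Y reporter protocol was run at 3 concentrations up to 38.3 uM (primary) or 11 concentrations (follow-up): 16 h compound, 100 nM thapsigargin for 4 h, then extracellular luciferase luminescence.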

[14] = target: Cytochrome P450 3A4 (Homo sapiens) (UniProt P08684); test: qHTS Assay for Activators of Cytochrome P450 3A4 (AID 885; active means well fitted curve in the direction sought with a large enough effect; an effect the other way counts as inactive or inconclusive; further: nearly all actives have a fitted effect of over 65% in size; further: potency means the concentration at half of the fitted maximal effect); settings: recombinant CYP3A4, Luciferin-PPXE luminescence, 60 min; series mostly up to 57.1 µM
How it was run: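 Luminescent readout of luciferin formed from 25 uM Luciferin-PPXE (KM level) by 20 nM CYP3A4 in 200 mM KPO4, with 60 min NADPH-driven reaction at room temperature after 10 min compound exposure. Ketoconazole (57 uM) defined 100% inhibition.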

[15] = qHTS Assay for Identification of Small Molecule Agonists for Hypoxia Response Element Signaling Pathway (AID 914; active means well fitted activation curve with a large enough effect in the signal ratio, with a control signal flat, not every such curve was filed as active; the % refers to the signal ratio; further: % of control where 0% means no effect); settings: ME-180 (cervical carcinoma) HRE-bla reporter, beta-lactamase ratio, CoCl2, 17 h; activation: stronger effect = higher value
How it was run: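 Compounds in a titration series were added to ME-180 reporter cells alongside an EC50 level of CoCl2. After 17 hours, beta-lactamase activity was read as the 460nm/530nm emission ratio of CCF4, giving AC50 values.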

[16] = target: Cytochrome P450 1A2 (Homo sapiens) (UniProt P05177); test: p450-cyp1a2 (AID 410; calls by dose curve;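 further: -100% = full effect of reference inhibitor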); settings: recombinant CYP1A2, luciferin-ME demethylation, luminescence; series mostly up to 57 µM
How it was run: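 20nM CYP1A2, 100uM Luciferin-ME (=Km), 100mM KPO4; cpd 10 min RT; +NADPH regen, 60 min RT; stop/detect 20 min; luminescence. Normalized to furafylline 57 uM = full inhibition.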

[17] = target: Cytochrome P450 2D6 (Homo sapiens) (UniProt P10635); test: qHTS Assay for Inhibitors and Substrates of Cytochrome P450 2D6 (AID 891; active means well fitted curve in the direction sought with a large enough effect; an effect the other way counts as inactive or inconclusive; further: potency means the concentration at half of the fitted maximal effect; nearly all actives have a fitted effect of over 60% in size); settings: recombinant CYP2D6, luciferin-ME EGE luminescence; series mostly up to 57.1 µM
How it was run: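 Luminescent read-out of luciferin formed by 5 nM human CYP2D6 demethylating 30 uM Luciferin-ME EGE (Km level) over 60 min at room temperature after NADPH regeneration addition. Data normalized to full inhibition by 1.43 uM quinidine.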

[18] = measured here: cell count channel max response
[19] = measured here: lipid channel max response

Chain of Glucocorticoid receptor (Homo sapiens) (P04150 whole entry, looked up, the tested form may be a part): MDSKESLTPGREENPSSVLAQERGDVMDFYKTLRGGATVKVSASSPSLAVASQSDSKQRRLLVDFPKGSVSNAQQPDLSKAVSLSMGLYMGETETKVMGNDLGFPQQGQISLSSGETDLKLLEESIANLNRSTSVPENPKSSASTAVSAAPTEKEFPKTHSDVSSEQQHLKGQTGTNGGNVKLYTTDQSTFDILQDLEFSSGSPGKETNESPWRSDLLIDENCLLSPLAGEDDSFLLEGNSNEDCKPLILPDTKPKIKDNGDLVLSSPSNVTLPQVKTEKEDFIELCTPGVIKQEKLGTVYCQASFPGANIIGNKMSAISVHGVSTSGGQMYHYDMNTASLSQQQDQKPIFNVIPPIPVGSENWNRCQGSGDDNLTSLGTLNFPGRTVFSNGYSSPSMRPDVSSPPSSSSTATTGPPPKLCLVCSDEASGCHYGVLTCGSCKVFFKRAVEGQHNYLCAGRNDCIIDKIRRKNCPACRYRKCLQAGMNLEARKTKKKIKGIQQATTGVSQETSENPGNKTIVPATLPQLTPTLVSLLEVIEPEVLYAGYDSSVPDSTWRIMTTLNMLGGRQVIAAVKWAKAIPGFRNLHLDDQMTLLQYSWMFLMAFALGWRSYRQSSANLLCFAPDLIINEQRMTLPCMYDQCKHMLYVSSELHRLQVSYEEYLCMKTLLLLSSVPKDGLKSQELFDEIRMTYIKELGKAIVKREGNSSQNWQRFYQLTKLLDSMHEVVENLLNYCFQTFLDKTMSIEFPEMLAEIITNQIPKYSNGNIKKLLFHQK
Chain of Ubiquitin carboxyl-terminal hydrolase 1 (Homo sapiens) (O94782 whole entry, looked up): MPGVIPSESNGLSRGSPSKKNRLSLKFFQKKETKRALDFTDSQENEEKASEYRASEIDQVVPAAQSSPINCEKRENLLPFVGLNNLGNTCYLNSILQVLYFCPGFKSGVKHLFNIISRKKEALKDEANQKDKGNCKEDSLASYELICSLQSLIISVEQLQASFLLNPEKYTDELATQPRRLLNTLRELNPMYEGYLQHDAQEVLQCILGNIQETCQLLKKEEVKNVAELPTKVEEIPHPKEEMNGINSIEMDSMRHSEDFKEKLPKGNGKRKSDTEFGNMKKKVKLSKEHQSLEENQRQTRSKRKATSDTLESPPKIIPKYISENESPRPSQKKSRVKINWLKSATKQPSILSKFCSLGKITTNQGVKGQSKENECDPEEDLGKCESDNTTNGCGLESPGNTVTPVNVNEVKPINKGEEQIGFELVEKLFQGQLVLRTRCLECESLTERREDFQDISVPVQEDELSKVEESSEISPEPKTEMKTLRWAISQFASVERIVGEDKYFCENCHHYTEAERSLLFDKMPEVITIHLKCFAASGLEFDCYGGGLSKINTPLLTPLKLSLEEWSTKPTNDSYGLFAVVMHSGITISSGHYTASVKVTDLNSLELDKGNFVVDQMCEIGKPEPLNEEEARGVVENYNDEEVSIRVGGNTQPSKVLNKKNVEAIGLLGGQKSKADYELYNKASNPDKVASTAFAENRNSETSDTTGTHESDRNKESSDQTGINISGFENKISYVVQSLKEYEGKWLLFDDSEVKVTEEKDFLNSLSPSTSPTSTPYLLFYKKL
Chain of Lysosomal acid glucosylceramidase (Homo sapiens) (P04062 whole entry, looked up): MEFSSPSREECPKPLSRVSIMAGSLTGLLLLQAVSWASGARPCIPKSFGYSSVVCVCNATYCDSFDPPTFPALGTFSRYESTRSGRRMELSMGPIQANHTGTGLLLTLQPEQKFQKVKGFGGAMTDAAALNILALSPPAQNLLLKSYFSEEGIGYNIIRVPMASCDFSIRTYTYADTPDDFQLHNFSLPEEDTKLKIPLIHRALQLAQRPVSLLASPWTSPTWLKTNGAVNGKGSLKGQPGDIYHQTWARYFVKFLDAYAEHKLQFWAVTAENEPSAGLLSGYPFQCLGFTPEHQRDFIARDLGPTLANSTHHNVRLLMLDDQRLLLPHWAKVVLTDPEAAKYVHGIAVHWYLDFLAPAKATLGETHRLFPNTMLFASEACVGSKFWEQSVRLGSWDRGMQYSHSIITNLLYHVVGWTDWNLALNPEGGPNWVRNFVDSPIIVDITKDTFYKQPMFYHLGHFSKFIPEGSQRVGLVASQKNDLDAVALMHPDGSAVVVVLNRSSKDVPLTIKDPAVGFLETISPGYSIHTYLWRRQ
Chain of 3',5'-cyclic-AMP phosphodiesterase 4B (Homo sapiens) (Q07343 whole entry, looked up): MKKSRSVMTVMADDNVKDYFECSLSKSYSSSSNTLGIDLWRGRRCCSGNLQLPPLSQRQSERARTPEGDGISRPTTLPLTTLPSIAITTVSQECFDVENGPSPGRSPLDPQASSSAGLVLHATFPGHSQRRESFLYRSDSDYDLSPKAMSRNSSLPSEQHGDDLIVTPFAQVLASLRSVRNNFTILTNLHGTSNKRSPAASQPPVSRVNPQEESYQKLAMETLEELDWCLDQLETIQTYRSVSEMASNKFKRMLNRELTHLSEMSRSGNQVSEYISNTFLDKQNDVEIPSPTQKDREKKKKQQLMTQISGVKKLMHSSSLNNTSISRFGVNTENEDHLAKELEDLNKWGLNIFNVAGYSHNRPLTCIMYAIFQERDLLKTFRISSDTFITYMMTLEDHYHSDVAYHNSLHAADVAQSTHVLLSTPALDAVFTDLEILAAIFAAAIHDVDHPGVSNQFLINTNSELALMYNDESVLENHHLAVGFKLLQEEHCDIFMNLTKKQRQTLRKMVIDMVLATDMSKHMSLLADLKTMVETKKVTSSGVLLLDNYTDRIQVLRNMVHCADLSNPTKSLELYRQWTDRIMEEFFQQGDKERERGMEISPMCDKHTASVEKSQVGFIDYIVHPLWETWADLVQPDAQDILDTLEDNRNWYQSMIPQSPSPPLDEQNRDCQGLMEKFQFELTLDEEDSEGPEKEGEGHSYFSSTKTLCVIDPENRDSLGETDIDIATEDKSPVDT
Chain of Cytochrome P450 3A4 (Homo sapiens) (P08684 whole entry, looked up): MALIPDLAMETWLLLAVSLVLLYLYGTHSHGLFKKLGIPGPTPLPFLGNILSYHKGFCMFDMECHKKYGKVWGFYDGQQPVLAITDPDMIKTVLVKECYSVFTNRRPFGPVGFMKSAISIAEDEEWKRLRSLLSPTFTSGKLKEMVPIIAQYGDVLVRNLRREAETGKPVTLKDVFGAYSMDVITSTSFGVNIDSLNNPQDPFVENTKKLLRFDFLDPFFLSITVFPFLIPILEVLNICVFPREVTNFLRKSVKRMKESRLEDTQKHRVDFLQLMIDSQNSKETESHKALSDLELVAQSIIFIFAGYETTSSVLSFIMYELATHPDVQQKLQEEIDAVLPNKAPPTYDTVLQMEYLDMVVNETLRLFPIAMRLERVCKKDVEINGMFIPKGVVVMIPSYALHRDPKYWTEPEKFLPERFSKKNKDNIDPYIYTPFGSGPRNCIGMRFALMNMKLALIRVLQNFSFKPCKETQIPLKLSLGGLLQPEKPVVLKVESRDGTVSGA
Chain of Cytochrome P450 1A2 (Homo sapiens) (P05177 whole entry, looked up): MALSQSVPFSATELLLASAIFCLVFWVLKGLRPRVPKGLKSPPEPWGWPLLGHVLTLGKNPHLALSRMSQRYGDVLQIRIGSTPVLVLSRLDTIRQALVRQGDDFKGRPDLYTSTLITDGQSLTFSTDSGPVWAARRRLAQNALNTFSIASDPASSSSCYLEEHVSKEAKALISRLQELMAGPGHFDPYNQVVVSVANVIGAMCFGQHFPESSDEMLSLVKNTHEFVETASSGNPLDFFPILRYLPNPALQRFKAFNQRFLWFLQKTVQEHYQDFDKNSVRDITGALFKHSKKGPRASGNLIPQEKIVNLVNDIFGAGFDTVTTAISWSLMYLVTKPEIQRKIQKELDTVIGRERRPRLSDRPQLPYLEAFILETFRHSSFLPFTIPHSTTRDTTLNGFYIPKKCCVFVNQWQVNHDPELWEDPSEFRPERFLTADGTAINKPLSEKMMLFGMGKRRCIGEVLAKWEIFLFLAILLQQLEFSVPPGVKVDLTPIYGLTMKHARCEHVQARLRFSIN
Chain of Cytochrome P450 2D6 (Homo sapiens) (P10635 whole entry, looked up): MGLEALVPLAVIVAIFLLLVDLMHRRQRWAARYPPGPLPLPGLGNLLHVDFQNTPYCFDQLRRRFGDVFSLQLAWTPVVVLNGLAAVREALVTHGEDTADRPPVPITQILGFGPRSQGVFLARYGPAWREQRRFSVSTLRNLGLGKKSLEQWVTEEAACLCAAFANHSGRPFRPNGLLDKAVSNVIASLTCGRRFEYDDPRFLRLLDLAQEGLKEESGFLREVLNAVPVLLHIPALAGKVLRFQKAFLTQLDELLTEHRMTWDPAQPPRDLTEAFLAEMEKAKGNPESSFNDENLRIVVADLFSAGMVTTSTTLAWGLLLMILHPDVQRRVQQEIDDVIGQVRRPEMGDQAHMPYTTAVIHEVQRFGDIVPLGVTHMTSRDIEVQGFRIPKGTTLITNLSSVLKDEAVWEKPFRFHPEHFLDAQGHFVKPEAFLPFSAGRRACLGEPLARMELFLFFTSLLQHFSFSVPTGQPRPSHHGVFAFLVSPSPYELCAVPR

SMILES | Potency [1] | activity change, negative = inhibition [2] | activity change, negative = inhibition [3] | activity, negative = inhibition [4] | Potency [5] | Potency [6] | Potency [7] | Potency [8] | Potency [9] | outcome [10] | activity change, negative = inhibition [11] | max response [11, 18] [%] | max response [11, 19] [%] | Potency [12] | outcome [13] | Potency [14] | activation [15] | Potency [16] | Potency [17]
Cc1cnc(CNc2ccnc(-c3ccc(C(=O)N(C)C)cc3)n2)cn1 | > 11.4 µM (inactive) | 9.07% (inactive) | 1.49% (inactive) | 0.405% (inactive) | > 46 µM (inactive) | > 46 µM (inactive) | inactive | inactive | inactive | inactive | 9.3% (inactive) | 6.03 | 15.8 | inactive | inactive |  |  |  | 
COc1ccc(C(=O)N2CCC3(CC2)CN(c2ncccn2)C3)cc1 | > 11.4 µM (inactive) | -9.3% (inactive) | 13.7% (inactive) | -24.2% (inactive) |  | > 46 µM (inactive) | inactive | inactive |  |  | 1.87% (inactive) | 12.3 | 16.8 |  | inactive |  |  |  | 
COc1ncc2nc(-c3ccccc3)c(=O)n(C[C@H]3CCCO3)c2n1 | > 11.4 µM (inactive) | -19.2% (inactive) | -13.8% (inactive) | 0.632% (inactive) | > 9.22 µM (inactive) | > 46 µM (inactive) | inactive | inactive |  |  | 1.51% (inactive) | 9.98 | 14.7 |  | inactive | inactive |  |  | 
COCC(=O)N1CCC2(CC1)CCN(c1ccccc1)CC2 | > 11.4 µM (inactive) | -2.33% (inactive) | 15.9% (inactive) | -2.7% (inactive) |  | > 46 µM (inactive) | inactive | inactive |  |  | -1.96% (inactive) | 4.08 | 3.97 |  | inactive |  |  |  | 
COc1ccc(C(=O)N2CCC[C@@]3(CCN(c4ccccn4)C3)C2)cc1 | > 11.4 µM (inactive) | -10.4% (inactive) | -4.97% (inactive) | -7.47% (inactive) |  | > 46 µM (inactive) | inactive | inactive |  |  | 5.2% (inactive) | 13.5 | 23.4 |  | inactive |  |  |  | 
COC(=O)N1CCC[C@@]2(CCN(c3ccccc3)C2)C1 | > 11.4 µM (inactive) | -10.2% (inactive) | -9.75% (inactive) | 7.98% (inactive) |  | > 46 µM (inactive) | inactive | inactive |  |  | -12.5% (inactive) | 14 | -1.29 |  | inactive |  |  |  | 
O=C(Nc1cccc(F)c1)N1CC2(CCN(C(=O)c3ccco3)CC2)C1 | > 11.4 µM (inactive) | -3.07% (inactive) | 4.39% (inactive) | 1.12% (inactive) |  | > 46 µM (inactive) | inactive | inactive |  |  | 5.94% (inactive) | 1.85 | 13.6 |  | inactive |  |  |  | 
COc1ccccc1CNc1ncncc1-c1ccccc1CN(C)C | > 11.4 µM (inactive) | -14.2% (inactive) | -25.5% (inactive) | 6.72% (inactive) | > 46 µM (inactive) | > 46 µM (inactive) | inactive | inactive | inactive | inactive | 5.27% (inactive) | 12.7 | 17.5 |  | inactive |  | -9.29% (inactive) |  | 
COc1cccc(-c2cc(NCc3cccc(C)c3)ncn2)c1 | > 11.4 µM (inactive) | -1.98% (inactive) | -3.2% (inactive) | -11.9% (inactive) | > 46 µM (inactive) | > 46 µM (inactive) | inactive |  |  |  | -15.5% (inactive) | 8.52 | -6.01 |  | inactive |  |  |  | 
CC(=O)NCCNc1nc(-c2ccccc2CN(C)C)nc2ccccc12 | > 11.4 µM (inactive) | 6.16% (inactive) | 2.15% (inactive) | 13.7% (inactive) | > 46 µM (inactive) | > 46 µM (inactive) | inactive | inactive | inactive | inactive | 5.82% (inactive) | 13.1 | 18.7 | inactive | inactive |  |  |  | 
COc1ccc(CNc2ncncc2-c2ccccc2Cl)c(OC)c1 | > 11.4 µM (inactive) | -16.1% (inactive) | -7% (inactive) | 15.1% (inactive) | > 46 µM (inactive) | > 46 µM (inactive) | inactive | inactive | inactive | inactive | 5.27% (inactive) | -5 | 2.12 | inactive | inactive |  |  |  | 
COC(=O)N1CCC2(CC1)CCN(C(c1ccccc1)c1ccccc1)CC2 | > 11.4 µM (inactive) | -7.14% (inactive) |  |  |  | > 46 µM (inactive) | inactive | inactive |  |  | 2.35% (inactive) | 5.65 | 12.4 |  | inactive | 12.6 µM (active) |  | inactive | 7.94 µM (active)
O=C(c1cnccn1)N1CCC[C@@]2(CCN(Cc3ccccc3)C2)C1 | > 11.4 µM (inactive) | 5.08% (inactive) | 6.26% (inactive) | 1.17% (inactive) |  | > 46 µM (inactive) | inactive | inactive |  |  | 1.97% (inactive) | 8.78 | 13.2 |  | inactive |  |  |  | 
COC(=O)N1CCC[C@@]2(CCN(Cc3cc(C(F)(F)F)cc(C(F)(F)F)c3)C2)C1 | > 11.4 µM (inactive) | -12.5% (inactive) | 9.2% (inactive) | -8.1% (inactive) |  | > 46 µM (inactive) | inactive | inactive |  |  | -1.37% (inactive) | 12.3 | 14.8 |  | inactive |  |  |  | 

— PubChem BioAssay (NCATS)
